A short description of test [1]: Nuclear factor erythroid 2-related factor 2/antioxidant responsive element (Nrf2/ARE) small molecule agonists: qHTS cell viability counter screen in human keratinocytes (AID 1919968; active = well fitted curve in the direction sought with a large enough effect in the repeat runs; an effect the other way counts as inactive or inconclusive; also: nearly all actives have a fitted effect of over 55% in size; also: potency is read from the fitted curve at half-maximal effect). The method, boiled down: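 After a 5 h attachment period, ARE-reporter keratinocytes were dosed with compounds in DMSO and then cultured 23 h at 37 C. Cell viability came from CellTiter-Fluor signal read after a further 1 h.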
A general note: Quantitative high-throughput screening tests each substance at several concentrations.

For test [2], the target named is Gonadotropin-releasing hormone receptor (Homo sapiens) (UniProt P30968). Description: Human gonadotropin-releasing hormone receptor (GnRHR) small molecule agonists, calcium flux assay in GnRHR-HEK293 cells (AID 1920063). Also: nearly all actives have a fitted effect of over 35% in size. The essentials: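 We seeded human GnRHR-expressing HEK293 cells for 18 hours, loaded them with calcium dye for an hour at 37 C, added test compounds, and recorded fluorescence intensity kinetically for three minutes.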

Test [3] concerns the target KiSS-1 receptor (Homo sapiens) (UniProt Q969F8). Kind of test: Human kisspeptin (KISS1R) small molecule agonists, calcium flux assay in KISS1R-HEK293 cells (AID 1920064; active = well fitted curve in the direction sought with a large enough effect in the repeat runs; an effect the other way counts as inactive or inconclusive). The essentials:
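Kinetic calcium assay, 1 s sampling over 3 min at Ex/Em 480/540, in HEK293 cells engineered with human KISS1R; compounds delivered in DMSO after 1 h dye loading.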
In general terms: Calcium assays in cells follow changes in intracellular calcium, usually with a dye or a luminescent sensor.

A short description of test [4]: G protein-coupled receptor (GPCR) small molecule agonists, calcium flux assay: HEK293 wild type cell line counter screen (AID 1920065). The essentials:
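Calcium-sensitive dye, loaded 1 h at 37 C into cells cultured 18 h, reports compound-evoked calcium release as fluorescence (Ex/Em 480/540), measured over 3 min. Agonist mode; 15-point titrations, triplicate.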

Test [5] can be described thus: p53 small molecule agonists, cell-based qHTS assay with human liver microsomes (AID 1963577). The method, boiled down: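 p53RE-bla cells, 4,000/well, compound added after 5 h, with human liver microsomes 0.5 mg/mL and NADPH 0.5 mg/mL final; 16 h at 37 C, then LiveBLAzer 2 h RT, fluorescence.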
Test [6] can be described thus: p53 small molecule agonists, cell-based qHTS assay with rat liver microsomes (AID 1963578). The method, boiled down: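 p53RE-bla cells, 4,000/well, pre-incubated 5 h, then given compounds plus rat liver microsomes (0.5 mg/mL final) and NADPH (0.5 mg/mL final). Incubation 16 h at 37 C; beta-lactamase reporter read by LiveBLAzer fluorescence after 2 h at room temperature.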

The nature of test [7]: p53 small molecule agonists, cell-based qHTS assay with human liver microsomes: qHTS cell viability counter screen (AID 1963579). Also: nearly all actives have a fitted effect of over 45% in size. The essentials:
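p53RE-bla cells, 4,000/well, dosed 5 hours after plating, with human liver microsomes (0.5 mg/mL final) plus NADPH (0.5 mg/mL final), 16 hours at 37 C. Viability read as CellTiter-Glo luminescence after 30 min at room temperature.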

Test [8] in a line: p53 small molecule agonists, cell-based qHTS assay: qHTS cell viability counter screen (AID 1963581). Also: nearly all actives have a fitted effect of over 45% in size. The essentials: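 Following 5 h attachment, HCT-116 p53RE-bla cells took up compound for 16 h at 37 C; the reporter was read with B/G FRET substrate (2 h RT), and viability then via CellTiter-Glo ATP luminescence.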
Test [9] is described as follows: p53 small molecule agonists, cell-based qHTS assay (AID 1963582; active = well fitted activation curve with a large enough effect in the signal ratio in the repeat runs, not every such curve was filed as active; the % refers to the signal ratio). The essentials:
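In this cell-based concentration-response screen, a p53 response element drives beta-lactamase; cells received DMSO-borne compounds after 5 h culture and were incubated a further 16 h before FRET substrate development.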

Test [10] concerns the target 5-hydroxytryptamine receptor 2A (Homo sapiens) (UniProt P28223). Description: 5-hydroxytryptamine receptor 2A (HTR2A) small molecule antagonists, cell-based qHTS assay (AID 1963586). Also: nearly all actives have a fitted effect of over 45% in size. The essentials:
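Antagonist-mode intracellular calcium assay: DOI (4 nM) added after 5 min compound pre-incubation at room temperature to dye-loaded HTR2A-CHO cells. Fluorescence followed for 3 min, sampled every second.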

Test [11] shares this target. Kind of test: 5-hydroxytryptamine receptor 2A (HTR2A) small molecule agonists, cell-based qHTS assay (AID 1963587). Also: nearly all actives have a fitted effect of over 30% in size. The method, boiled down: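 CHO cells stably expressing human HTR2A, plated 18 h, loaded with calcium dye 1 h at 37 C. Agonist mode: compounds added and intracellular calcium fluorescence recorded kinetically for 2 min at 1 sec intervals.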
Test [12] concerns the target Muscarinic acetylcholine receptor M1 (Homo sapiens) (UniProt P11229). Description: Cholinergic receptor muscarinic 1 (CHRM1) small molecule antagonists, cell-based qHTS assay (AID 1963588). Also: nearly all actives have a fitted effect of over 40% in size. The essentials: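 CHRM1-CHO calcium-flux assay, antagonist mode. Cells were seeded 18 h, dye-loaded 1 h at 37 C and given compound for 5 min at RT, then acetylcholine was added at 50nM. FDSS fluorescence was read 3 min; 15 concentrations, three runs.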

The target is the same in test [13]. Kind of test: Cholinergic receptor muscarinic 1 (CHRM1) small molecule agonists, cell-based qHTS assay (AID 1963589). Also: nearly all actives have a fitted effect of over 35% in size. The essentials:
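Measures agonist-induced intracellular calcium rise. Stable human CHRM1 CHO line, 1 h dye load at 37 C, compounds from DMSO, kinetic fluorescence read.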

Test [14] in a line: cAMP Responsive Elements (CRE) small molecule agonists, cell-based qHTS assay (AID 1963590). The essentials:
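A CRE-responsive beta-lactamase reporter in HEK 293T cells was used. Treatment ran 3 h at 37 C; detection used LiveBLAzer B/G FRET substrate for 2 h at room temperature.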

Test [15] in a line: cAMP Responsive Elements (CRE) small molecule antagonists, cell-based qHTS assay (AID 1963591; active = well fitted inhibition curve with a large enough effect in the signal ratio in the repeat runs, not every such curve was filed as active; the % refers to the signal ratio). The essentials:
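HEK293T cells carrying a CRE-driven beta-lactamase reporter receive compound and NKH477 (0.25 uM final) for 3 h. Fluorescence from LiveBLAzer B/G FRET substrate is read after 2 h at room temperature.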

Test [16] concerns the target Beta-2 adrenergic receptor (Homo sapiens) (UniProt P07550). Kind of test: Adrenergic beta2 receptor (ADRB2) small molecule antagonists, cell-based qHTS assay (AID 1963592). Also: series mostly up to about 92 µM; nearly all actives have a fitted effect of over 50% in size. The method, boiled down: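 Cells (CHO, stable ADRB2 overexpression) incubated 18-20hr at 37C; compounds added from DMSO; agonist mix (1nM isoproterenol, 100uM IBMX, 25uM Ro-20-1724) added; 0.5hr RT; d2-cAMP and anti-cAMP-cryptate added; 1hr RT; 665/615 nm read.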

Test [17] deals with D(2) dopamine receptor (Homo sapiens) (UniProt P14416). Kind of test: Dopamine D2 receptor (DRD2) small molecule agonists, cell-based qHTS assay (AID 1963594). Also: nearly all actives have a fitted effect of over 35% in size. The essentials: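 HEK293 cells stably expressing human DRD2, pre-treated with PDE inhibitor Ro20-1724 (0.1 mM final) and compound 10 min at room temperature, then stimulated with NKH477 (200nM […]) for 30 min. cAMP read by HTRF (665/620 nm).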

Test [18] has the same target. Description: Dopamine D2 receptor (DRD2) small molecule antagonists, cell-based qHTS assay (AID 1963595; active = well fitted inhibition curve with a large enough effect in the signal ratio in the repeat runs, with a control signal flat; the % refers to the signal ratio). The essentials:
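Stable D2 receptor HEK293 line, 24 h after seeding. Compound preincubated 10 min, then quinpirole (12 nM) with forskolin analogue NKH477 (200 nM), 30 min, room temperature. Detection by time-resolved FRET of cAMP.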

Test [19] is described as follows: p53 small molecule agonists, cell-based qHTS assay with rat liver microsomes: qHTS cell viability counter screen (AID 1963580). Also: nearly all actives have a fitted effect of over 45% in size. The method, boiled down: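 p53RE-bla HCT-116 cells were exposed 16 h at 37 C to compounds with rat liver microsomes (0.5 mg/mL) and NADPH (0.5 mg/mL). Viability was measured in the same wells as ATP content by CellTiter-Glo luminescence.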

Each structure is given as a SMILES string. Inconclusive results are not listed. Calls of active or inactive are those of the source. Unless noted, calls follow the shape of the full dose curve.

Among the data in PubChem BioAssay (Tox21) are Potency values, retold here.

5-hydroxytryptamine receptor 2A (Homo sapiens), sequence (P28223 whole entry, looked up): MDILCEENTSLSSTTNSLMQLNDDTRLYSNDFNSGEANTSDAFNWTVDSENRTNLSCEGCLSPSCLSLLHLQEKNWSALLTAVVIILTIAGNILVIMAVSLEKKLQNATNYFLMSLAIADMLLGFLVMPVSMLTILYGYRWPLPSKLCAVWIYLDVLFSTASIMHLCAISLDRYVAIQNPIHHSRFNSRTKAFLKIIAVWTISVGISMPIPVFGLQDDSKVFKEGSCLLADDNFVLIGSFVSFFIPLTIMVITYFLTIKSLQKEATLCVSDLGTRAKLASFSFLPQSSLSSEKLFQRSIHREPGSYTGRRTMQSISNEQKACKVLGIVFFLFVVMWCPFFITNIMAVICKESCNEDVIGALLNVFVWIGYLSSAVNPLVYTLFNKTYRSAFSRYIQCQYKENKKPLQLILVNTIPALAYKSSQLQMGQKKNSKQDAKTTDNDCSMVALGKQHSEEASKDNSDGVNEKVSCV
Muscarinic acetylcholine receptor M1 (Homo sapiens), sequence (P11229 whole entry, looked up): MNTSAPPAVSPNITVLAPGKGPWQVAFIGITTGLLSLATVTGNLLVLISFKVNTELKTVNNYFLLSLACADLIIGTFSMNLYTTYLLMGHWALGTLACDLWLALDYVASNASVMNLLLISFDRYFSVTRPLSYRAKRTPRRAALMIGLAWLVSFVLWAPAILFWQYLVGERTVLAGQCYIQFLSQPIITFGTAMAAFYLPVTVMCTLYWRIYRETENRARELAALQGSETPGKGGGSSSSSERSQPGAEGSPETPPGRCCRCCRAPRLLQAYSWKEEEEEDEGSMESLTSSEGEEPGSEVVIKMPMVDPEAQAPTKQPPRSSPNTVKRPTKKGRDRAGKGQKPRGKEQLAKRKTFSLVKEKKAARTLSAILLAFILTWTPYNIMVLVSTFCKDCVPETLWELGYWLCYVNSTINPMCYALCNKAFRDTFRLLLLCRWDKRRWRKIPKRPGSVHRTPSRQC
D(2) dopamine receptor (Homo sapiens), sequence (P14416 whole entry, looked up): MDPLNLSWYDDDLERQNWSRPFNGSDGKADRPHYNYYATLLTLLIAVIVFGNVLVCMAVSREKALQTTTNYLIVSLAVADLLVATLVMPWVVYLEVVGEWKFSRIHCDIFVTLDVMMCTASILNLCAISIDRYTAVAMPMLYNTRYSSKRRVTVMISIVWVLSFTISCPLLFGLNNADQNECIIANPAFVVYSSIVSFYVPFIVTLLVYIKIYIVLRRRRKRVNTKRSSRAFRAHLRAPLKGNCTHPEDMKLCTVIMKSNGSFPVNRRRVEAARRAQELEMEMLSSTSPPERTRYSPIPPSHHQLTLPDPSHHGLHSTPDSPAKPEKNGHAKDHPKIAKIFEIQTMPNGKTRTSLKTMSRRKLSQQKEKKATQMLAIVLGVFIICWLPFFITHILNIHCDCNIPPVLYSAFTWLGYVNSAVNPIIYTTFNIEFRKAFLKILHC
Beta-2 adrenergic receptor (Homo sapiens), sequence (P07550 whole entry, looked up): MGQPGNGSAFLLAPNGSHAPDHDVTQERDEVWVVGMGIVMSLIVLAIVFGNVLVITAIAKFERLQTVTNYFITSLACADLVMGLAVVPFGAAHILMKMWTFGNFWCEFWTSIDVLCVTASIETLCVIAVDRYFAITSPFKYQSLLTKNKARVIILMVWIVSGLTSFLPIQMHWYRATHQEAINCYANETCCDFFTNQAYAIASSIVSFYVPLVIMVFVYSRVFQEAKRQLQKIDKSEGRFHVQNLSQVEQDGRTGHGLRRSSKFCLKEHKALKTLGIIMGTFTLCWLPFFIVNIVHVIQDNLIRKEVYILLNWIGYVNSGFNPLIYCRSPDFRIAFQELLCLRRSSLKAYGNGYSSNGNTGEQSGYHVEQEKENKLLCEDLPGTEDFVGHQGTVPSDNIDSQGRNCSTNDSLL
Gonadotropin-releasing hormone receptor (Homo sapiens), sequence (P30968 whole entry, looked up): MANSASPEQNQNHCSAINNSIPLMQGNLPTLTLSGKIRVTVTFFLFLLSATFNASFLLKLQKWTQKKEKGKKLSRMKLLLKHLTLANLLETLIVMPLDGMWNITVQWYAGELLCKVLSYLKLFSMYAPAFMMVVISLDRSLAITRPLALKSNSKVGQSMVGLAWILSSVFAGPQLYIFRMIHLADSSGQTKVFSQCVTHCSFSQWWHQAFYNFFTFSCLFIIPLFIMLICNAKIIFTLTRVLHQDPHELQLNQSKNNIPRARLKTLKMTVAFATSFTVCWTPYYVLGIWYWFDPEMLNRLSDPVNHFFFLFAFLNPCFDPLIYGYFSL
KiSS-1 receptor (Homo sapiens), sequence (Q969F8 whole entry, looked up): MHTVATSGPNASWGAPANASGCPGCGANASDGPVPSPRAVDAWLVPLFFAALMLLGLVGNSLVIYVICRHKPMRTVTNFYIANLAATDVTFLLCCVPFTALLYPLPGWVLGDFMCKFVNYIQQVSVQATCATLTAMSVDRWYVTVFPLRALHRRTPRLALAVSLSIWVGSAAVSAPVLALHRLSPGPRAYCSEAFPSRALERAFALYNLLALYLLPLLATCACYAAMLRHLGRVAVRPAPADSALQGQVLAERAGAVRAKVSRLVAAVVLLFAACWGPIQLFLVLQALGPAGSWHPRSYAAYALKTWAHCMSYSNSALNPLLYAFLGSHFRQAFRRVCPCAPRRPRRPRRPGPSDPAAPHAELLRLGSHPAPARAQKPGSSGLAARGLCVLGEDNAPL

`O=C(CBr)OCc1ccccc1`: the Potency result in [1], in test [2], in test [3], in test [4], in test [5] and in test [6] was “inactive” in each case. Further, the Potency entry in [7], in test [8], in test [9], in [10], in test [11] and in [12] was “inactive” in each case. The Potency result in [13], in [14], in test [15], in [16], in test [17] and in [18] was “inactive” each time.
`CC(C)C(Nc1ccc(C(F)(F)F)cc1Cl)C(=O)OC(C#N)c1cccc(Oc2ccccc2)c1` (stereo unspecified): the Potency result in [1], in [2], in test [3], in test [4], in test [5] and in test [6] was “inactive” throughout. The Potency entry in test [19], in test [8], in [11], in test [12], in test [13] and in test [16] was “inactive” each time. Moreover, in test [17], the Potency result was “inactive”.
For the compound `CO/N=C(/C(=O)OC)c1ccccc1COc1ccccc1C`, the Potency entry in [1], in test [2], in test [3], in [4], in test [5] and in test [6] was “inactive” throughout. Besides, the Potency result in [7], in test [8], in [10], in [11], in test [12] and in [13] was “inactive” throughout. Besides, the Potency result in [16], in test [17] and in test [18] was “inactive” throughout.
For `CCC(C)c1cc([N+](=O)[O-])cc([N+](=O)[O-])c1OC(=O)C=C(C)C` (stereo unspecified), in test [1], the Potency is 48.6 µM (active). Besides, the Potency result in test [2], in [3], in test [4], in test [5], in test [6] and in [19] was “inactive” in each case. For the same compound, the Potency result in [8], in test [10], in [12], in [13], in test [16] and in test [18] was “inactive” throughout.
`Cc1cc(C)nc(Nc2ccccc2)n1`: the Potency result in test [1], in test [2], in test [3], in test [4], in [5] and in [6] was “inactive” throughout. The Potency entry in test [7], in test [19], in [9], in test [10], in test [11] and in test [13] was “inactive” each time. In addition, the Potency result in test [14], in [15], in test [16] and in [17] was “inactive” in each case.
On to `N#CCc1ccc(Cl)cc1`, for which the Potency entry in [1], in [2], in test [3], in test [4], in [5] and in test [6] was “inactive” throughout. Moreover, the Potency result in test [7], in [8], in [9], in test [10], in test [11] and in test [12] was “inactive” throughout. Further, the Potency result in test [13], in test [14], in test [15], in test [16], in test [17] and in test [18] was “inactive” in each case.
For the compound `CC1(C)CON(Cc2ccccc2Cl)C1=O`, the Potency entry in test [1], in test [2], in test [3], in [4], in test [5] and in test [6] was “inactive” in each case. Further, the Potency result in test [7], in test [19], in test [9], in test [10], in test [11] and in [12] was “inactive” throughout. The Potency result in [13], in [14], in [15], in test [16], in [17] and in test [18] was “inactive” each time.
